MPTP block: inhibitors of mitochondrial permeability transition pore; inhibition, % at 10 µM; hit rate 1.4% among 360,000; isolated mouse mitochondria, Ca2+ swelling absorbance, 30 min;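 active = inhibition of 50% or more, scaled per plate between neutral and stimulator controls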
ADAM10 inh: ADAM10 inhibition, QFRET primary screen | O14672 | hit rate 0.62% among 370,000 | inhibition, % at 7 µM | AID 720582 | recombinant ADAM10, EDANS/DABCYL FRET peptide cleavage, 3 h;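 active = inhibition above a per-campaign cutoff equal to the mean of compounds falling between control-based bounds plus 3 SD, cut at about 20% in these data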
ADAM17 inh: ADAM17 inhibition, QFRET primary screen. P78536. recombinant ADAM17, EDANS/DABCYL FRET peptide cleavage. inhibition, % at 6.95 µM. hit rate 0.83% among 370,000;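 active = inhibition above the mean of compounds lying between control limits plus 3 SD, set per campaign, cut at about 8.5% in these data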
KLK7 zymogen act: activates the human kallikrein-7 zymogen; purified proKLK7, EDANS-DABCYL substrate fluorescence; 100% is mature enzyme control, 0% vehicle; activation, % at 7 µM; hit rate 0.9% among 370,000;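 active = activation above the mean of all tested compounds plus 3 SD, computed per campaign excluding outliers beyond control limits, cut at about 13% in these data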
rCAG binder: r(CAG) repeat RNA binding | TO-PRO-1 dye displacement fluorescence | inhibition, % at 3 µM | hit rate 1.3% among 370,000 | AID 651821;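 active = inhibition above the plate cutoff, the mean of all test compounds on that plate plus 3 SD, cut at about 35% in these data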;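 note: higher means more dye released from RNA so lower well fluorescence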
DSG3 Ab inh: human desmoglein-3 autoantibody binding inhibition | binding (percent of control), % at 10 µM | hit rate 0.48% among 310,000 | DSG3-coupled beads, scFv-anti-DSG3-GFP binding, flow cytometry; active compounds read low | P32926 | AID 588358;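 active = binding more than 3 SD below its plate's average and above zero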;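 note: hits lower antibody fragment binding to DSG3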
Each line names hits and unclear results; the compound was inactive in the other large screens. In the library only some 4.7% were active in any assay of this set; here they are far more common.

O=C(Nc1nnc(-c2cccs2)o1)c1cc(-c2ccccc2)nc2ccccc12	rCAG binder 44
CCN(CC)CC(=O)Nc1ccc(-c2nc3cc(NC(=O)CN(CC)CC)ccc3o2)cc1	none
C[C@H](CO)N1C[C@H](C)[C@@H](CN(C)S(=O)(=O)c2cccs2)Oc2ccc(NC(=O)Nc3ccc4c(c3)OCO4)cc2C1=O	none (no result: DSG3 Ab inh)
COc1cc(C)ccc1OCc1cc(C(=O)NC(c2ccccn2)C(F)(F)F)no1 (stereo not drawn)	DSG3 Ab inh 79
O=C(O)c1cccc(-n2cccc2/C=C/[N+](=O)[O-])c1	DSG3 Ab inh 24.3
Oc1ccc2ccccc2c1CN1CCOCC1	none
COCC#Cc1ccc2c(c1)O[C@H](CN(C)C(=O)c1ccccc1)[C@@H](C)CN([C@H](C)CO)S2(=O)=O	none (no result: MPTP block, DSG3 Ab inh)
CCc1nnc(NC(=O)CSc2nnc3c(n2)[nH]c2ccccc23)s1	DSG3 Ab inh 32
CCCCNc1cccc2c1S(=O)(=O)N[C@H](Cc1ccccc1)CO2	none (no result: MPTP block, DSG3 Ab inh)
CS(=O)(=O)Nc1ccc(F)cc1	none (no result: DSG3 Ab inh)
Cc1ccc(N2C(=O)C3C4C=CC(CNC(=S)N5CCN(c6cccc(C)c6)C(C)C5)(O4)C3C2=O)cc1 (stereo not drawn)	DSG3 Ab inh 83
NC(=O)c1c(N)[nH]c(C(=O)c2ccccc2)c1-c1ccc(Cl)cc1Cl	none (no result: MPTP block, DSG3 Ab inh)
N#Cc1ccccc1Sc1ccccc1C(=O)Nc1ccc2ccccc2c1	ADAM17 inh 8.6
CC(C)NC(=O)c1cc2c(-c3ccc(Cl)cc3)nn(C)c2s1	DSG3 Ab inh 73
Cc1ccc(NC(=O)c2cc(NC(=O)C3CC=CCC3C(=O)O)ccc2N2CCOCC2)cc1Cl (stereo not drawn)	rCAG binder 35
NC(=O)c1ccsc1NC(=O)COC(=O)c1cc(=O)[nH]c2ccccc12	DSG3 Ab inh 83
COC(=O)c1ccc(NC(=O)C2C3C=CC(C3)C2C(=O)O)cc1 (stereo not drawn)	none
O=C(/C=C/c1ccccc1)NC(=S)Nc1ccc(N2CCOCC2)cc1	DSG3 Ab inh 75.8
Cc1ccc(S(=O)(=O)N/N=C\c2cn(-c3ccccc3)nc2-c2ccccc2)cc1	none
COc1cc(NC(=O)c2ccccc2)c(OC)cc1NC(=O)Cc1ccc(F)cc1	none
O=C(OCc1ccccc1)N1Cc2ccnnc2CC1c1ccccc1-c1ccc(C(F)(F)F)cc1 (stereo not drawn)	none (no result: MPTP block, DSG3 Ab inh)
C[C@@H](c1ccccc1)N1C[C@H](COCc2ccccc2)Oc2cc(N3CCC[C@@H]3CO)ccc2S1(=O)=O	none (no result: DSG3 Ab inh)
O=C(NC(=S)Nc1ccc(NC(=O)c2cccs2)cc1)c1cc2ccccc2o1	DSG3 Ab inh 69.5
Cc1cccc(CS(=O)(=O)c2ncc(Cl)c(C(=O)Nc3nnc(C(C)C)s3)n2)c1	DSG3 Ab inh 93 (no result: ADAM10 inh, ADAM17 inh, KLK7 zymogen act, rCAG binder)
CCN(CC)S(=O)(=O)c1cccc(-c2nnc(SCCOc3ccc(Cl)cc3)o2)c1	DSG3 Ab inh -11
COc1ccc(CN(C)C[C@H]2OCCCC[C@@H](C)Oc3ccc(NC(=O)c4ccccc4)cc3C(=O)N([C@H](C)CO)C[C@@H]2C)cc1	none
CNC(=O)CN(C)S(=O)(=O)c1ccc(F)cc1	DSG3 Ab inh 79
COc1ccc(-c2c(C)oc3c(CN4CCN(CCO)CC4)c(O)ccc3c2=O)cc1OC	none
N#Cc1ccc2c(=O)n(-c3ccccc3)sc2c1	DSG3 Ab inh 68
O=C(Nc1ccccc1)c1ccccc1OCc1ccc(S(=O)(=O)N2CCOCC2)cc1	DSG3 Ab inh 67
CCCCC1=CC2=CC(=O)C(C)(OC(=O)c3cccs3)C(=O)C2=CO1 (stereo not drawn)	rCAG binder 36.6
COC(=O)c1ccc(C2C(Oc3ccccc3)C(=O)N2CCc2ccc(OC)c(OC)c2)cc1 (stereo not drawn)	DSG3 Ab inh 82.8
Cc1ccc(OCCNC(=O)[C@H]2O[C@@H](n3ccc(N)nc3=O)[C@H](O)[C@@H]2O)cc1C	none (no result: DSG3 Ab inh)
CCC(C(=O)Nc1ccc(C)cc1)c1ccccc1 (stereo not drawn)	none
CCOC(=O)C1=C(C)NC(=O)NC1c1cc(Br)c(O)c(OC)c1 (stereo not drawn)	DSG3 Ab inh 75.5
CC1=NN(c2ccc(F)cc2)C(=O)C1C(c1cccc(O)c1)c1c(C)[nH]n(-c2ccc(F)cc2)c1=O (stereo not drawn)	none
COc1ccc(NC(C)C(=O)Nc2ccc(C#N)cc2)cc1Cl (stereo not drawn)	none
